# Values joined by “and” are separate entries in the source; they are usually repeats but may differ in a detail not shown here. Equal values may be shown once. Read-outs that look alike come from different tables or passages of the source.
# Tests used:
# ACVR2B = conditions: n = 1
# ACVRL1 = conditions: concentration: 1 μM, replicates: in singlicate; n = 1
# ADCK3 = test system: T1, ADCK3; conditions: n = 1
# T1 construct: gene CABC1
# ADCK4 = conditions: n = 1
# AKT1 = conditions: concentration: 1 μM, replicates: in singlicate; n = 1
# AKT2 = conditions: n = 1
# AKT3 = conditions: concentration: 1 μM, replicates: in singlicate; n = 1
# ALK = conditions: n = 1
# AMPK-alpha1 = test system: T2, AMPK-alpha1; conditions: n = 1
# T2 construct: gene PRKAA1
# AMPK-alpha2 = test system: T3, AMPK-alpha2; conditions: n = 1
# T3 construct: gene PRKAA2
# ANKK1 = conditions: n = 1
# ARK5 = test system: T4, ARK5; conditions: n = 1
# T4 construct: gene NUAK1
# ASK1 = test system: T5, ASK1; conditions: n = 1
# T5 construct: gene MAP3K5
# ASK2 = test system: T6, ASK2; conditions: n = 1
# T6 construct: gene MAP3K6
# AURKA = conditions: n = 1
# AURKB = conditions: n = 1
# AURKC = conditions: n = 1
# AXL = conditions: n = 1
# BIKE = test system: T7, BIKE; conditions: n = 1
# T7 construct: gene BMP2K
# BLK = conditions: n = 1
# [1] = concentration: 1 μM, replicates: in singlicate
# [2] = concentration: 1 μM,replicates: in singlicate, 1 µM
# 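Note: KINOMEscan kinase panel screen.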
smiles,measurement,setting,value
CC(C)(C)c1ccc(C(=O)Nc2cn3cc(-c4cccnc4)ccc3n2)cc1,%Inh,ACVR2B; [1],0%
same,%Inh,ACVRL1,0%
same,%Inh,ADCK3; [1],19%
same,%Inh,ADCK4; [1],0%
same,%Inh,AKT1,0%
same,%Inh,AKT2; [1],0%
same,%Inh,AKT3,4%
same,%Inh,ALK; [1],0%
same,%Inh,AMPK-alpha1; [1],43%
same,%Inh,AMPK-alpha2; [1],0%
same,%Inh,ANKK1; [1],11%
same,%Inh,ARK5; [1],14%
same,%Inh,ASK1; [1],94.9%
same,%Inh,ASK2; [1],0%
same,%Inh,AURKA; [1],0%
same,%Inh,AURKB; [1],34%
same,%Inh,AURKC; [1],19%
same,%Inh,AXL; [1],25%
same,%Inh,BIKE; [1],8%
same,%Inh,BLK; [1],8%
COc1ccc(Nc2nccc(NCCNC(=O)Nc3ccccc3F)n2)cc1 [GSK1379901],%Inh,ACVR2B; [1],0%
same,%Inh,ACVRL1,0%
same,%Inh,ADCK3; [1],15%
same,%Inh,ADCK4; [1],25%
same,%Inh,AKT1,0%
same,%Inh,AKT2; [1],0%
same,%Inh,AKT3,0%
same,%Inh,ALK; [1],48%
same,%Inh,AMPK-alpha1; [1],0%
same,%Inh,AMPK-alpha2; [1],0%
same,%Inh,ANKK1; [1],22%
same,%Inh,ARK5; [1],23%
same,%Inh,ASK1; [1],0%
same,%Inh,ASK2; [1],4%
same,%Inh,AURKA; [1],12%
same,%Inh,AURKB; [1],36%
same,%Inh,AURKC; [1],28%
same,%Inh,AXL; [1],0%
same,%Inh,BIKE; [1],12%
same,%Inh,BLK; [1],0%
COc1cc(Nc2nccc(N3CCC(NC(=O)Nc4cc(C)ccc4C)C3)n2)cc(OC)c1OC (centres unmarked) [GSK1379762],%Inh,ACVR2B; [1],0%
same,%Inh,ACVRL1,0%
same,%Inh,ADCK3; [1],30%
same,%Inh,ADCK4; [1],49%
same,%Inh,AKT1,0%
same,%Inh,AKT2; [1],0%
same,%Inh,AKT3,0%
same,%Inh,ALK; [1],45%
same,%Inh,AMPK-alpha1; [1],0%
same,%Inh,AMPK-alpha2; [1],22%
same,%Inh,ANKK1; [1],13%
same,%Inh,ARK5; [1],50%
same,%Inh,ASK1; [1],1%
same,%Inh,ASK2; [1],7%
same,%Inh,AURKA; [1],92.7%
same,%Inh,AURKB; [1],94.4%
same,%Inh,AURKC; [1],81%
same,%Inh,AXL; [1],0%
same,%Inh,BIKE; [1],60%
same,%Inh,BLK; [1],10%
CN1C(=O)C(Nc2ccc(Cl)c(C(=O)O)c2)=C(c2ccc(Cl)cc2)C1=O [SB-404290],%Inh,ACVR2B; [1],0%
same,%Inh,ACVRL1,0%
same,%Inh,ADCK3; [1],0%
same,%Inh,ADCK4; [1],10%
same,%Inh,AKT1,0%
same,%Inh,AKT2; [1],0%
same,%Inh,AKT3,1%
same,%Inh,ALK; [1],0%
same,%Inh,AMPK-alpha1; [1],6%
same,%Inh,AMPK-alpha2; [1],0%
same,%Inh,ANKK1; [1],0%
same,%Inh,ARK5; [1],0%
same,%Inh,ASK1; [1],0%
same,%Inh,ASK2; [1],33%
same,%Inh,AURKA; [1],19%
same,%Inh,AURKB; [1],31%
same,%Inh,AURKC; [1],5%
same,%Inh,AXL; [1],10%
same,%Inh,BIKE; [1],0%
same,%Inh,BLK; [1],0%
O=c1cc(N2CCOCC2)nc2n(Cc3cccc(Cl)c3Cl)ccn12 [GSK2286295],%Inh,ACVR2B; [1],3%
same,%Inh,ACVRL1,0%
same,%Inh,ADCK3; [1],27%
same,%Inh,ADCK4; [1],6%
same,%Inh,AKT1,0%
same,%Inh,AKT2; [1],13%
same,%Inh,AKT3,10%
same,%Inh,ALK; [1],48%
same,%Inh,AMPK-alpha1; [1],0%
same,%Inh,AMPK-alpha2; [1],16%
same,%Inh,ANKK1; [1],5%
same,%Inh,ARK5; [1],24%
same,%Inh,ASK1; [1],0%
same,%Inh,ASK2; [1],0%
same,%Inh,AURKA; [1],12%
same,%Inh,AURKB; [1],18%
same,%Inh,AURKC; [1],23%
same,%Inh,AXL; [1],100%
same,%Inh,BIKE; [1],24%
same,%Inh,BLK; [1],35%
Cc1ccc(NC(=O)Nc2cc(C(C)(C)C)nn2-c2ccccc2)cc1 [GSK1014915],%Inh,ACVR2B; [1],5%
same,%Inh,ACVRL1,5%
same,%Inh,ADCK3; [1],25%
same,%Inh,ADCK4; [1],25%
same,%Inh,AKT1,0%
same,%Inh,AKT2; [1],14%
same,%Inh,AKT3,20%
same,%Inh,ALK; [1],28%
same,%Inh,AMPK-alpha1; [1],0%
same,%Inh,AMPK-alpha2; [1],11%
same,%Inh,ANKK1; [1],0%
same,%Inh,ARK5; [1],0%
same,%Inh,ASK1; [1],1%
same,%Inh,ASK2; [1],22%
same,%Inh,AURKA; [1],0%
same,%Inh,AURKB; [1],17%
same,%Inh,AURKC; [1],18%
same,%Inh,AXL; [1],2%
same,%Inh,BIKE; [1],22%
same,%Inh,BLK; [1],20%
CSc1nn2c(=O)cc(N3CCOCC3)nc2n1Cc1cccc(C(F)(F)F)c1C [GSK2363608],%Inh,ACVR2B; [2],3% and 0%
same,%Inh,ACVRL1,0%
same,%Inh,ADCK3; [2],5% and 0%
same,%Inh,ADCK4; [2],31% and 22%
same,%Inh,AKT1,0%
same,%Inh,AKT2; [2],9% and 13%
same,%Inh,AKT3,0%
same,%Inh,ALK; [2],23% and 31%
same,%Inh,AMPK-alpha1; [2],0% and 2%
same,%Inh,AMPK-alpha2; [2],14% and 0%
same,%Inh,ANKK1; [2],0% and 10%
same,%Inh,ARK5; [2],13% and 8%
same,%Inh,ASK1; [2],14% and 0%
same,%Inh,ASK2; [2],86% and 7%
same,%Inh,AURKA; [2],0% and 1%
same,%Inh,AURKB; [2],0% and 29%
same,%Inh,AURKC; [2],24% and 0%
same,%Inh,AXL; [2],3% and 4%
same,%Inh,BIKE; [2],20% and 0%
same,%Inh,BLK; [2],8% and 9%
CC1=C(C(=O)Nc2cc3cn[nH]c3cc2F)C(c2ccc(C(F)(F)F)cc2)CC(=O)N1 (centres unmarked) [GSK429286],%Inh,ACVR2B; [1],0%
same,%Inh,ACVRL1,0%
same,%Inh,ADCK3; [1],11%
same,%Inh,ADCK4; [1],11%
same,%Inh,AKT1,0%
same,%Inh,AKT2; [1],20%
same,%Inh,AKT3,0%
same,%Inh,ALK; [1],29%
same,%Inh,AMPK-alpha1; [1],23%
same,%Inh,AMPK-alpha2; [1],19%
same,%Inh,ANKK1; [1],0%
same,%Inh,ARK5; [1],7%
same,%Inh,ASK1; [1],0%
same,%Inh,ASK2; [1],24%
same,%Inh,AURKA; [1],23%
same,%Inh,AURKB; [1],1%
same,%Inh,AURKC; [1],46%
same,%Inh,AXL; [1],0%
same,%Inh,BIKE; [1],19%
same,%Inh,BLK; [1],42%
CS(=O)(=O)c1ccc(-c2c(-c3ncn[nH]3)sc(N3CCOCC3)c2C#N)cc1,%Inh,ACVR2B; [1],0%
same,%Inh,ACVRL1,8%
same,%Inh,ADCK3; [1],3%
same,%Inh,ADCK4; [1],0%
same,%Inh,AKT1,1%
same,%Inh,AKT2; [1],15%
same,%Inh,AKT3,0%
same,%Inh,ALK; [1],9%
same,%Inh,AMPK-alpha1; [1],22%
same,%Inh,AMPK-alpha2; [1],8%
same,%Inh,ANKK1; [1],0%
same,%Inh,ARK5; [1],1%
same,%Inh,ASK1; [1],0%
same,%Inh,ASK2; [1],0%
same,%Inh,AURKA; [1],22%
same,%Inh,AURKB; [1],0%
same,%Inh,AURKC; [1],2%
same,%Inh,AXL; [1],0%
same,%Inh,BIKE; [1],6%
same,%Inh,BLK; [1],8%
Clc1cc(Cl)cc(Nc2ccnc(Nc3cc(Cl)cc(Cl)c3)n2)c1 [GSK175726],%Inh,ACVR2B; [1],39%
same,%Inh,ACVRL1,43%
same,%Inh,ADCK3; [1],31%
same,%Inh,ADCK4; [1],3%
same,%Inh,AKT1,0%
same,%Inh,AKT2; [1],0%
same,%Inh,AKT3,0%
same,%Inh,ALK; [1],18%
same,%Inh,AMPK-alpha1; [1],18%
same,%Inh,AMPK-alpha2; [1],0%
same,%Inh,ANKK1; [1],18%
same,%Inh,ARK5; [1],8%
same,%Inh,ASK1; [1],4%
same,%Inh,ASK2; [1],3%
same,%Inh,AURKA; [1],90%
same,%Inh,AURKB; [1],0%
same,%Inh,AURKC; [1],13%
same,%Inh,AXL; [1],2%
same,%Inh,BIKE; [1],8%
same,%Inh,BLK; [1],6%
